Where “and” joins values, the source holds several entries; their conditions need not be identical. Equal entries are not always repeated. A number with no mark means an inactive call. Calls of active or inactive are those of the source. Rule as the data show it: active = remaining activity below about 50%; inactive = the rest.
molecular target: Phospholipase D1 (Homo sapiens) (UniProt Q13393); experiment: PLD1 inhibitors in cells, Calu-1 cells, single concentration (AID 602144); conditions: cellular PLD1 activity, hits give low values;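 also: tested at 200 nM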
Sequence (Q13393 whole entry, looked up): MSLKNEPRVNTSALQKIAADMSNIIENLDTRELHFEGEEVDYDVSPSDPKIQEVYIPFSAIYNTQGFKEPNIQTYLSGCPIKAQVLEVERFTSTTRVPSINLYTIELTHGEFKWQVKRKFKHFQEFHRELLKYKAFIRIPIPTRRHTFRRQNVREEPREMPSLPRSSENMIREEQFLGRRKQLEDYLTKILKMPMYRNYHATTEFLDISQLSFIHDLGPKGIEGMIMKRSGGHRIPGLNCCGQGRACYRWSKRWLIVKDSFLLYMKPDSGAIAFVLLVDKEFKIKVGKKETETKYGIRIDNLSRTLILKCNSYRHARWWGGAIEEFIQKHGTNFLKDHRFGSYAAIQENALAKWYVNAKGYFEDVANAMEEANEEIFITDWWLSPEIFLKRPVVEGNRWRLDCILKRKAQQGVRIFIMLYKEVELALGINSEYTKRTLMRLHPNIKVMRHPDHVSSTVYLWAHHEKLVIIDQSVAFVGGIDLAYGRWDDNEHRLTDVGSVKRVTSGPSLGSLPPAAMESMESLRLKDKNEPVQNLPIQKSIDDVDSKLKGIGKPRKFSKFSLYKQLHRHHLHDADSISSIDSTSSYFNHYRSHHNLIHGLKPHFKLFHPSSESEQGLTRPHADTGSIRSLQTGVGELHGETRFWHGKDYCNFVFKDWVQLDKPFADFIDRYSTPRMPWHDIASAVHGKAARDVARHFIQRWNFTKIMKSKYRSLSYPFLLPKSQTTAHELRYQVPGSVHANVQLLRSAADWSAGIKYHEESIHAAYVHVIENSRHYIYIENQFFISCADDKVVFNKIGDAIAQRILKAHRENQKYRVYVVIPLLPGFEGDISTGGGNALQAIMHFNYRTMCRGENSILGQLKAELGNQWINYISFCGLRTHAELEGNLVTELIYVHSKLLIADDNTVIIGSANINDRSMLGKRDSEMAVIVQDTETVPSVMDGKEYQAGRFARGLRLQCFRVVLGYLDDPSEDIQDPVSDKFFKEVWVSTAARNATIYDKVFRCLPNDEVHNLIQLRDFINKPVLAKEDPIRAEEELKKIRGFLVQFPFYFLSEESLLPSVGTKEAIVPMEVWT
Sequence (Q13393 whole entry, looked up): as above

Question: For `O=C(NCCCCCCN1CCC2(CC1)C(=O)NCN2c1ccccc1)c1cnc2ccccc2c1`, which remaining activity is on record?
Answer: 122%

Question: How did the remaining activity turn out when `O=C1c2ccccc2C(=O)N1CCCN1CCC2(CC1)C(=O)NCN2c1ccccc1` was run?
Answer: 84.6%

Question: Which remaining activity does the source give for `O=C(c1cnc2ccccc2c1)N1CC(N2CCC(n3c(=O)[nH]c4cc(Br)ccc43)CC2)C1` here?
Answer: 81.6%

Question: How did the remaining activity turn out when `O=C(c1ccc2ccccc2c1)N1CCCC1CN1CCC(n2c(=O)[nH]c3ccccc32)CC1` (stereo not given) was run?
Answer: 101% and 112%

Question: How did the remaining activity turn out when `O=C(c1ccc(F)c(F)c1)N(CCN1CCC2(CC1)C(=O)NCN2c1cccc(F)c1)C(=O)c1ccc(F)c(F)c1` was run?
Answer: 101%

Question: With `O=C(NCCN1CCC2(CC1)C(=O)NCN2c1ccccc1)C(c1ccccc1)c1ccccc1` as the compound, how does the remaining activity read?
Answer: 99.2%

Question: How did the remaining activity turn out when `O=C(c1ccc2ccccc2c1)N1CC(N2CCC3(CC2)C(=O)NCN3c2ccccc2)C1` was run?
Answer: 82.4%

Question: With `COc1ccc(CC(=O)NCCN2CCC3(CC2)C(=O)NCN3c2cccc(F)c2)cc1OC` as the compound, how does the remaining activity read?
Answer: 108% and 107%

Question: `O=C(NCCN1CCC2(CC1)C(=O)NCN2c1ccccc1)c1cccc(F)n1` was tested. Which remaining activity did it give?
Answer: 138%

Question: `C[C@H](CN1CCC2(CC1)C(=O)NCN2c1ccccc1)NC(=O)c1cc2cc(F)ccc2[nH]1` was tested. Which remaining activity did it give?
Answer: 2.46% (active)

Question: With `O=C(c1ccc(F)c(F)c1)N1CCC[C@@H]1CN1CCC2(CC1)C(=O)NCN2c1ccccc1` as the compound, how does the remaining activity read?
Answer: 93.7%

Question: With `O=C(NCCN1CCC2(CC1)C(=O)NCN2c1ccc(F)cc1)c1cc2cc(F)ccc2[nH]1` as the compound, how does the remaining activity read?
Answer: 48.1% (active)

Question: With `O=C(NCCN1CCC2(CC1)C(=O)NCN2c1ccccc1)C1(c2ccccc2)CCC1` as the compound, how does the remaining activity read?
Answer: 94.9%

Question: With `O=C(NCCN1CCC2(CC1)C(=O)NCN2c1ccccc1)c1cnco1` as the compound, how does the remaining activity read?
Answer: 98%

Question: `C[C@@H](CN1CCC2(CC1)C(=O)NCN2c1ccccc1)NC(=O)[C@@H]1C[C@H]1c1ccccc1` was tested. Which remaining activity did it give?
Answer: 70.5%

Question: For `O=C(COCc1ccccc1)NCCN1CCC2(CC1)C(=O)NCN2c1cccc(F)c1`, which remaining activity is on record?
Answer: 108%

Question: `O=C(CCN1CCC2(CC1)C(=O)NCN2c1ccccc1)Nc1ccc(F)c(F)c1` was tested. Which remaining activity did it give?
Answer: 125%

Question: Which remaining activity does the source give for `O=C(CCN1CCC2(CC1)C(=O)NCN2c1ccccc1)Nc1ccc(F)cc1` here?
Answer: 125%

Question: With `O=C(NCCN1CCC2(CC1)C(=O)NCN2c1ccc(F)cc1)c1cnc2ccccc2c1` as the compound, how does the remaining activity read?
Answer: 60.5%

Question: With `O=C(c1cccc(F)c1)N(CCN1CCC2(CC1)C(=O)NCN2c1cccc(F)c1)C(=O)c1cccc(F)c1` as the compound, how does the remaining activity read?
Answer: 93.5%

Question: `O=C(NCCN1CCC2(CC1)C(=O)NCN2c1ccccc1)c1ncc(F)cc1F` was tested. Which remaining activity did it give?
Answer: 125%

Question: How did the remaining activity turn out when `O=C(NCCN1CCC2(CC1)C(=O)NCN2c1ccc(Cl)cc1)c1ccc(Cl)cc1` was run?
Answer: 103%

Question: How did the remaining activity turn out when `O=C(NCCN1CCC2(CC1)C(=O)NCN2c1ccc(Cl)cc1)c1ccc(F)cc1` was run?
Answer: 123%

Question: For `CCC(=O)N[C@@H](C)CN1CCC2(CC1)C(=O)NCN2c1ccccc1`, which remaining activity is on record?
Answer: 93.3%

Question: For `Cc1cccc(C(=O)N[C@@H](C)CN2CCC3(CC2)C(=O)NCN3c2ccccc2)c1`, which remaining activity is on record?
Answer: 70%

Question: Which remaining activity does the source give for `Nc1cccc(Cl)c1C(=O)NCCN1CCC2(CC1)C(=O)NCN2c1ccccc1` here?
Answer: 92.9%

Question: For `O=C(NCCN1CCC2(CC1)C(=O)NCN2c1ccccc1)c1ncc[nH]1`, which remaining activity is on record?
Answer: 62.9%

Question: For `C[C@@H](CN1CCC2(CC1)C(=O)N(Cc1ccccc1)c1ccccc12)NC(=O)c1ccc2ccccc2c1`, which remaining activity is on record?
Answer: 90.4%

Question: Which remaining activity does the source give for `O=C(c1ccc(F)c(F)c1)N1CCCC1CN1CCC(n2c(=O)[nH]c3ccccc32)CC1` (stereo not given) here?
Answer: 85.3% and 91.1%

Question: Which remaining activity does the source give for `O=C(Cc1ccccc1Br)NCCN1CCC2(CC1)C(=O)NCN2c1cccc(F)c1` here?
Answer: 100%

Question: `O=C(NCCCN1CCC2(CC1)C(=O)NCN2c1ccccc1)c1cnc2ccccc2c1` was tested. Which remaining activity did it give?
Answer: 99%

Question: `O=C(NCCN1CCC2(CC1)C(=O)NCN2c1ccccc1)c1cnc2ccccc2c1` was tested. Which remaining activity did it give?
Answer: 130%

Question: With `O=C(NCCN1CCC2(CC1)C(=O)NCN2c1ccc(F)cc1)c1cc2ccccc2[nH]1` as the compound, how does the remaining activity read?
Answer: 32.3% (active)

Question: How did the remaining activity turn out when `O=C(NCCCN1CCC2(CC1)C(=O)NCN2c1ccccc1)c1ccc2ccccc2c1` was run?
Answer: 81%

Question: `Cc1ccccc1C(=O)NCCN1CCC2(CC1)C(=O)NCN2c1cccc(F)c1` was tested. Which remaining activity did it give?
Answer: 97.2%
